PubChem BioAssay AID991 (National Center for Advancing Translational Sciences (NCATS), 2007)
Activity calls are given as the source filed them. The rule behind the calls is not given here.

Each compound was assayed against Microtubule-associated protein tau (Homo sapiens) (UniProt P10636) (assay: Tau Fibrillization assay). Conditions: His6-htau40 arachidonic acid fibrillization, TEM filament length; at 0.72 µM; stronger effect = lower value.
From the text: NIH Molecular Libraries Screening Centers Network [MLSCN] NIH Chemical Genomics Center [NCGC] MLSCN Grant: 1 X01 MH079825-01 Assay Provider: Jeffrey A. Kuret, Ohio State University NCGC Assay Overview: A number of solution-based assays are available for quantifying the amount of aggregated protein, such as fluorescence spectroscopy, sedimentation, and static and laser light scattering. However, none of these methods allows direct visualization of filaments. Transmission electron microscopy (TEM) can complement these solution-based assays by providing information on filament morphology and length distributions. In vitro fibrillization of htau40 was performed in the presence or absence of selected compounds. The resultant filaments were detected after absorption onto formvar and carbon coated grids and examined by TEM. Random digital images of each experimental condition were obtained, imported into imaging software, and quantified for filament length and number.
NCGC Assay Protocol Summary Aggregation of His6-htau40 (5 uM final concentration) in assembly buffer was induced with arachidonic acid (50 uM final concentration) in the presence or absence of selected library compounds. Each compound was tested at IC50 and four times the IC50values as determined by the tau ThS binding assay. After incubation (18 h at 37 degrees Celsius), reactions were diluted 5-fold in distilled water and assayed by transmission electron microscopy as described previously (Necula and Kuret, 2004). […] 28(3), 251-60. Necula, M., Chirita, C. N., and Kuret, J. (2003) J. Biol. Chem. 278, 46674-46680.

Microtubule-associated protein tau (Homo sapiens), sequence (P10636 whole entry, looked up): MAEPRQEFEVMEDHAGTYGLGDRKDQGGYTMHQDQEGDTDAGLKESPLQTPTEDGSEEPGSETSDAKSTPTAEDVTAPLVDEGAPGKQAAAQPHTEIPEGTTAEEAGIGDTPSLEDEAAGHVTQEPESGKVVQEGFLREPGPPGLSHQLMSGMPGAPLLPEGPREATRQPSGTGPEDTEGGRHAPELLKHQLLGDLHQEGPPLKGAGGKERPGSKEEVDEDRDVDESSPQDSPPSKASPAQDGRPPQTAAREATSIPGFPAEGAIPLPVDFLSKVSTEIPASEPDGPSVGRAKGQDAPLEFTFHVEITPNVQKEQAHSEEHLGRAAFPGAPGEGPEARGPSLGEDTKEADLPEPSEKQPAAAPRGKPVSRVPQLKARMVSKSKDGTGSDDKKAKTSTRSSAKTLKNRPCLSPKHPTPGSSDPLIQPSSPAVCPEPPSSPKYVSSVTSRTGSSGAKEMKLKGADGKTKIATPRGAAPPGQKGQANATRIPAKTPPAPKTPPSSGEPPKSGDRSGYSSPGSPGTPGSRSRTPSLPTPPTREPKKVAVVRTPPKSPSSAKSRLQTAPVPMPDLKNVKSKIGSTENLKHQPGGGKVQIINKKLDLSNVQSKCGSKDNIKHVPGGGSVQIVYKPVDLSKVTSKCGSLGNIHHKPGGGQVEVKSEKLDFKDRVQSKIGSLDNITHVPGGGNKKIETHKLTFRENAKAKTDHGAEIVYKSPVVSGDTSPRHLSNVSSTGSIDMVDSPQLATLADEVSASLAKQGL

| Structure (SMILES) | filament length |
| --- | --- |
| CN(C)c1ccc(C(=C2C=CC(=[N+](C)C)C=C2)c2ccc(N(C)C)cc2)cc1 | 50.3% (active) |

Same assay, conditions: His6-htau40 arachidonic acid fibrillization, TEM filament length; at 0.76 µM; stronger effect = lower value

| Structure (SMILES) | filament length |
| --- | --- |
| Cc1cc(-c2ccc(N=Nc3ccc4c(S(=O)(=O)O)cc(S(=O)(=O)O)c(N)c4c3O)c(C)c2)ccc1N=Nc1ccc2c(S(=O)(=O)O)cc(S(=O)(=O)O)c(N)c2c1O | 91.8% (inactive) |

Same assay, conditions: His6-htau40 arachidonic acid fibrillization, TEM filament length; at 4 µM; stronger effect = lower value

| Structure (SMILES) | filament length |
| --- | --- |
| CN(C)c1ccc(/C=C2/C(=O)Nc3ccccc32)cc1 | 41.8% (active) |

Same assay, conditions: His6-htau40 arachidonic acid fibrillization, TEM filament length; at 6.4 µM; stronger effect = lower value

| Structure (SMILES) | filament length |
| --- | --- |
| N=C1C=CC(=C(c2ccc(N)cc2)c2ccc(N)cc2)C=C1 | 50.8% (active) |

Same assay, conditions: His6-htau40 arachidonic acid fibrillization, TEM filament length; at 8.2 µM; stronger effect = lower value

| Structure (SMILES) | filament length |
| --- | --- |
| COc1cccc2c1C(=N)c1c(O)c3c(c(O)c1C2=O)C[C@](O)(C(C)=O)C[C@@H]3O[C@H]1C[C@H](N)[C@@H](O)[C@H](C)O1 | 86.9% (inactive) |

Same assay, conditions: His6-htau40 arachidonic acid fibrillization, TEM filament length; at 8.4 µM; stronger effect = lower value

| Structure (SMILES) | filament length |
| --- | --- |
| Cc1ccc2nc(-c3ccc(N=Nc4cc(S(=O)(=O)O)c5ccccc5c4O)cc3)sc2c1S(=O)(=O)O | 111% (inactive) |

Same assay, conditions: His6-htau40 arachidonic acid fibrillization, TEM filament length; filament length at lower concentration; at 0.18 µM; stronger effect = lower value

| Structure (SMILES) | filament length |
| --- | --- |
| CN(C)c1ccc(C(=C2C=CC(=[N+](C)C)C=C2)c2ccc(N(C)C)cc2)cc1 | 109% |

Same assay, conditions: His6-htau40 arachidonic acid fibrillization, TEM filament length; filament length at lower concentration; at 0.19 µM; stronger effect = lower value

| Structure (SMILES) | filament length |
| --- | --- |
| Cc1cc(-c2ccc(N=Nc3ccc4c(S(=O)(=O)O)cc(S(=O)(=O)O)c(N)c4c3O)c(C)c2)ccc1N=Nc1ccc2c(S(=O)(=O)O)cc(S(=O)(=O)O)c(N)c2c1O | 116% |

Same assay, conditions: His6-htau40 arachidonic acid fibrillization, TEM filament length; filament length at lower concentration; at 1 µM; stronger effect = lower value

| Structure (SMILES) | filament length |
| --- | --- |
| CN(C)c1ccc(/C=C2/C(=O)Nc3ccccc32)cc1 | 94.5% |

Same assay, conditions: His6-htau40 arachidonic acid fibrillization, TEM filament length; filament length at lower concentration; at 1.6 µM; stronger effect = lower value

| Structure (SMILES) | filament length |
| --- | --- |
| N=C1C=CC(=C(c2ccc(N)cc2)c2ccc(N)cc2)C=C1 | 114% |

Same assay, conditions: His6-htau40 arachidonic acid fibrillization, TEM filament length; filament length at lower concentration; at 2.1 µM; stronger effect = lower value

| Structure (SMILES) | filament length |
| --- | --- |
| Cc1ccc2nc(-c3ccc(N=Nc4cc(S(=O)(=O)O)c5ccccc5c4O)cc3)sc2c1S(=O)(=O)O | 100% |
| COc1cccc2c1C(=N)c1c(O)c3c(c(O)c1C2=O)C[C@](O)(C(C)=O)C[C@@H]3O[C@H]1C[C@H](N)[C@@H](O)[C@H](C)O1 | 91.3% |
